Source: PubChem
This is a sample that favours compounds with a hit; in the whole collection about 4.1% have one here.
MazF activator: increases E. coli MazEF RNase cleavage of RNA; 0.32% of 350,000 active; activation, % at 20 µM; FAM/BHQ RNA-DNA oligo cleavage fluorescence, 5 h; P0AE70; in the data active = activation above about 50%
Target sequence (P0AE70 whole entry, looked up): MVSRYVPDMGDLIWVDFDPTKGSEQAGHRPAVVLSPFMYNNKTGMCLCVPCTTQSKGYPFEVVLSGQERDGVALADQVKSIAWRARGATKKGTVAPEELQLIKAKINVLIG
DUSP3 inh: inhibitors of human VHR1 phosphatase (DUSP3); P51452; recombinant VHR phosphatase, pNPP absorbance; inhibition, % at 13.3 µM; 0.52% of 290,000 active; AID 1654; in the data active = inhibition above about 50%
Target sequence (P51452 whole entry, looked up): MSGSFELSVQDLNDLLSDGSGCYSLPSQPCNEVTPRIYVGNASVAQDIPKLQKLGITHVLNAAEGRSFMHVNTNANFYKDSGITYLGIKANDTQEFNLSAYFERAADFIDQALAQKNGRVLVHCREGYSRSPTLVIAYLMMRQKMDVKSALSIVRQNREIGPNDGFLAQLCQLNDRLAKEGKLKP
BoNT-F LC inh: BoNT F light chain protease inhibition | Multiplex microsphere protease cleavage assay, flow cytometry | inhibition, % at 10 µM | 0.22% of 360,000 active; in the data active = inhibition above about 35%, passing the limit was not always enough; inconclusive = no clear call, values can overlap the other calls
Anthrax LF inh2: anthrax lethal factor protease inhibition; 0.12% of 360,000 active; inhibition, % at 10 µM; multiplex microsphere protease cleavage assay, LF
BoNT A protease: inhibitors of Botulinum neurotoxin A light chain protease; multiplex microsphere protease substrate cleavage, flow cytometry; inhibition, % at 10 µM; 0.17% of 360,000 active; AID 588499
Autofluor counter: flagged as autofluorescent in microsphere protease counterscreen; compound autofluorescence counterscreen, microsphere flow cytometry; active compounds read high; fluorescence intensity (concentration not given with the values); 3.1% of 360,000 active; in the data active = fluorescence intensity above about 16000; inconclusive = no clear call, values can overlap the other calls
Large screens that a line does not name were inactive; ! = not confirmed by another sample. Rule as the data show it, unless noted: active = inhibition above about 30%; inconclusive = no clear call, values can overlap the other calls; inactive = below that.

CCOC(=O)c1cnc(SC2CC(=O)N(c3ccc(C)cc3)C2=O)nc1N (configuration not stated)	Autofluor counter 24081
CC(C)(C)NC(=O)C(c1ccc(O)cc1)N(Cc1ccc2c(c1)OCO2)C(=O)CCl (configuration not stated)	none (no result: DUSP3 inh)
COc1cc2ccc(CC(N)=O)cc2cc1OC	none (no result: DUSP3 inh)
O=c1[nH]c2cccnc2n1Cc1ccco1	BoNT A protease inconclusive, Autofluor counter 21423
Cc1ccc(NC(=O)c2c(C(F)(F)F)nn(C)c2Cl)cc1C	BoNT A protease inconclusive, Autofluor counter 19260
CCc1c(C)c(C#N)c2nc3ccccc3n2c1NCCN(C)C	Autofluor counter 17739
O=C1CCCCCCC(=O)[C@H](O)C[C@H](c2ccccc2)O1	none (no result: MazF activator, DUSP3 inh)
COc1ccc2[nH]c(=O)c(C(c3nnnn3C3CCCC3)N3CCN(Cc4ccc5c(c4)OCO5)CC3)cc2c1 (configuration not stated)	none
COc1ccc(Cc2c(-c3ccccc3)nc3ccc(Br)cn23)c(C)c1	BoNT A protease 40.0 (no result: MazF activator, DUSP3 inh)
COc1cccc(COC(=O)c2cc(=O)[nH]c3ccc(S(=O)(=O)N4CCOCC4)cc23)c1OC	none (no result: DUSP3 inh)
COCc1n[nH]c(=S)n1-c1cccc2ccccc12	Autofluor counter 23066
COc1cc2c(cc1N)-c1ccc(N)cc1C2	none (no result: DUSP3 inh)
O=S(=O)(NC1c2cccc3cccc(c23)C1N1CCNCC1)c1ccccc1 (configuration not stated)	none
CCOC(=O)c1cnc2c(cnn2C)c1NCCC(O)C(F)(F)F (configuration not stated)	Autofluor counter 21233
O=C1NC[C@H](CCCCN2C[C@H](Cc3ccc(O)cc3)N(CCc3ccc(O)cc3)C(=O)C2=O)N(Cc2ccccc2)C1=O	none (no result: MazF activator, DUSP3 inh)
Cc1nc(C(F)(F)F)c(C(=O)NC(=O)Nc2ccc(OC(F)(F)F)cc2)s1	none
OC(COc1ccc2cc(Br)ccc2c1)CN1CCCC1 (configuration not stated)	Autofluor counter 23249
C[C@@H]1CN([C@@H](C)CO)C(=O)CCCn2nncc2CO[C@H]1CN(C)C(=O)Nc1ccc(F)cc1	none (no result: DUSP3 inh)
C#CCn1cc2c(c1-c1ccccc1)c(=O)n(C)c(=O)n2C	none (no result: DUSP3 inh)
CCn1c(=O)n(CC)c2cc(N3CCCC3)c(NC(=O)c3ccc(F)cc3)cc21	none
Cn1c(SCC(=O)Nc2ccccc2F)nnc1-c1cccs1	DUSP3 inh 54.4
CC1CC(=O)N(CC(=O)Nc2ccc(Br)cc2)c2ccccc2S1(=O)=O (configuration not stated)	none
FC(F)(F)c1cc(Sc2ccccc2)nc(-c2ccccn2)n1	Autofluor counter 16298
O=C(CC1SC(=O)N(Cc2ccccc2Cl)C1=O)Nc1nccs1 (configuration not stated)	none
CC(C)Nc1cc(C(F)(F)F)nc(-c2ccccn2)n1	Autofluor counter 20659
O=C(NCc1ccccc1)C(c1ccccc1)N(C(=O)c1csnn1)C1CC1 (configuration not stated)	none
O=C(Nc1ccc(-c2nc3cc(NC(=O)c4cccs4)ccc3o2)cc1)c1cccs1	Autofluor counter 22139
Cc1cc(C(=O)N2CCC3(CC2)OCCO3)no1	none
C=CCn1c(SCC(=O)N(CC)CC)nc(O)cc1=O	BoNT A protease inconclusive, Autofluor counter 23021
O=C(CCn1c(=S)[nH]c2ccccc2c1=O)NCC1CCCO1 (configuration not stated)	Autofluor counter 21058
Cc1ccc(OCC(=O)NNC(=O)CCc2ccccc2)cc1	none
CCOc1ccc(Nc2nc3c(c(=O)[nH]2)CCC3)cc1	Autofluor counter 16524
COc1ccc(-c2cc(-c3n[nH]c(=S)n3-c3cccc4ccccc34)[nH]n2)cc1	none
COc1cc(-c2nn3c(Cc4ccccc4)nnc3s2)cc(OC)c1OC	Autofluor counter 22616
Cc1onc(-c2ccccc2Cl)c1C(=O)NCCn1c(C)cc2ccccc21	BoNT A protease 59
CCOc1ccc(C(=O)Nc2c3c(nn2-c2cccc(Cl)c2)CS(=O)C3)cc1 (configuration not stated)	Autofluor counter 22721
CCC(C)c1ccc(NC(=O)CC(C)=O)cc1 (configuration not stated)	BoNT A protease inconclusive, Autofluor counter 22794
Cc1cc(C=C2C(=O)c3ccccc3C2=O)c(C)n1-c1ccc(Cl)cc1	Autofluor counter 20919
O=C(O)C1CCN(C(=O)CSc2nc3ccccc3s2)CC1	none
COCCSc1ccccc1C(=O)Nc1ccc(S(=O)(=O)N2CCOCC2)cc1	none
CCOc1ccc(-c2c(=O)n(OCc3ccccn3)c3ccccc3[n+]2[O-])cc1	Autofluor counter 22653
CC1CCCC(C)N1CC(O)COCC1COc2ccccc2O1 (configuration not stated)	DUSP3 inh 55
O=C(CC(C(=O)O)C1CCCO1)NCc1ccccc1 (configuration not stated)	BoNT-F LC inh inconclusive
Cc1ccc(C(=O)NNC(=O)CSc2nnc3c(n2)[nH]c2ccc(F)cc23)cc1	DUSP3 inh 57
O=C(CCCn1c(SCC(=O)c2ccc(O)c(O)c2)nc2ccccc2c1=O)NCC1CCCO1 (configuration not stated)	Autofluor counter 23404
O=C(NCc1ccccc1)c1ccccc1OCC(=O)N1CCCCC1	Autofluor counter 22260
CC(C)CN(C(=O)COC(=O)C12CC3CC(CC(C3)C1)C2)c1c(N)n(Cc2ccccc2)c(=O)[nH]c1=O	Autofluor counter inconclusive (no result: DUSP3 inh)
COc1cccc(NC(C)C(=O)N2CC(C)OC(C)C2)c1 (configuration not stated)	BoNT A protease inconclusive, Autofluor counter 23137
COCC(C)NS(=O)(=O)c1ccc(OC)cc1 (configuration not stated)	Autofluor counter 19695
Cc1cc2n(n1)C(c1ccc(N(C)C)cc1)Nc1ccccc1-2 (configuration not stated)	Autofluor counter 20611
Cc1ccc(-n2c(Cc3cccn3C)nnc2SCC(=O)NCc2ccc3c(c2)OCO3)cc1	Autofluor counter 21493
NC(N)=NS(=O)(=O)c1ccc(NC(=S)NC(=O)c2ccncc2)cc1	none
CC1=CCC(C(=O)O)(C(=O)N/N=C/c2cccs2)C(c2ccc([N+](=O)[O-])cc2)C1 (configuration not stated)	Autofluor counter 21132
Clc1ccc(-c2nc3ccccn3c2CN2CCOCC2)cc1	none
O=C(CCCN1C(=O)c2cccnc2C1=O)Nc1ccc(F)cc1Cl	none
CCNc1nc(NC(C)C)nc(NS(=O)(=O)c2ccc(N)cc2)n1	Autofluor counter 17274
Cc1onc(-c2ccccc2)c1C(=O)Nc1nc2c(s1)CCCC2	none
CCN1CCN(C(c2cc3cc4c(cc3[nH]c2=O)OCO4)c2nnnn2C(C)(C)CC)CC1 (configuration not stated)	Autofluor counter 20945
CCCCOc1ccc(C(=O)NCCCC(=O)N2CCCCC2)cc1	none
Cc1cccc(N(C(=O)CS(=O)CC(=O)Nc2ccc3c(c2)OCO3)C(C)C(=O)NC2CCCC2)c1C (configuration not stated)	none
CCCCn1c(SCC(=O)Nc2nnc(CC)s2)nc2c1c(=O)n(C)c(=O)n2C	BoNT A protease inconclusive, Autofluor counter 21466
